Holding throughout (experiment): DAPPL (digital affinity profiling via proximity ligation, sequencing); 10 mM Tris-HCl pH 7.5, 50 mM NaCl, 1 mM DTT, 4% glycerol, room temperature, 30 min; GST-TFs on glutathione beads, 16-mer random dsDNA library, 0.1% formaldehyde crosslink after washing; high values mean tight binding
In one test the target is T1, FEV (Homo sapiens, UniProt Q99581 1-238).
T1 sequence: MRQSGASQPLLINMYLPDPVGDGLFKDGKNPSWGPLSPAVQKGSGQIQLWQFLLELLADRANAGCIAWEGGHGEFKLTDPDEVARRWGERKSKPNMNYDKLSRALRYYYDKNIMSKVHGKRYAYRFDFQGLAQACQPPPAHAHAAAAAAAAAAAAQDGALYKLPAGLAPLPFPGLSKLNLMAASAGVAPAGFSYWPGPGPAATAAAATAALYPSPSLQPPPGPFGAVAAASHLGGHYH
Particulars: protein: recombinant; tags: N-terminal GST; dsDNA, one strand shown. Summed up: (§1)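 Binding signal is each hexamer's read frequency for a factor divided by its frequency in the tag-only sample. The factors were GST-fused human transcription factors from yeast, captured on glutathione beads, DNA-barcoded and pooled with that sample. Pools were incubated with 200 nmole of a random double-stranded 16-mer DNA library in Tris/NaCl/DTT/glycerol buffer at room temperature for 30 min, then washed, crosslinked with 0.1% formaldehyde, proximity-ligated with BsaI/T4 ligase (1 h, 37 °C), PCR-amplified and sequenced on an Illumina NextSeq500.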

For the next test, the target named is ETV5 (Homo sapiens, UniProt P41161 1-510). The conditions noted are these: protein: recombinant; tags: N-terminal GST; dsDNA, one strand shown. The method in brief:
as §1

For a further test, the target named is HSF1 (Homo sapiens, UniProt Q00613 1-529). Particulars: protein: recombinant; tags: N-terminal GST; chain copies: 3; dsDNA, one strand shown. The method in brief:
as §1

In another test the target is T2, SPIC (Homo sapiens, UniProt Q8N5J4 1-248).
T2 sequence: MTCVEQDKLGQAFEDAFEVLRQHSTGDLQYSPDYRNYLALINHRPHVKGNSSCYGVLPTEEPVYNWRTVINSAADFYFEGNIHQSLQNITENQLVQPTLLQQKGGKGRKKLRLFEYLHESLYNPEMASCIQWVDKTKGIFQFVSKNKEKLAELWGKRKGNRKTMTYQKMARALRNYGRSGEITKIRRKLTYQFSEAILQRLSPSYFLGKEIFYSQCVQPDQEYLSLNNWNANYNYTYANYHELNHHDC
Particulars: protein: recombinant; tags: N-terminal GST; dsDNA, one strand shown. Summed up: as §1

For a further test, the target named is ELF4 (Homo sapiens, UniProt Q99607 1-663). Particulars: protein: recombinant; tags: N-terminal GST; dsDNA, one strand shown. The method in brief:
as §1

The next test deals with T3, ELK4 (Homo sapiens, UniProt P28324-2 1-405).
T3 sequence: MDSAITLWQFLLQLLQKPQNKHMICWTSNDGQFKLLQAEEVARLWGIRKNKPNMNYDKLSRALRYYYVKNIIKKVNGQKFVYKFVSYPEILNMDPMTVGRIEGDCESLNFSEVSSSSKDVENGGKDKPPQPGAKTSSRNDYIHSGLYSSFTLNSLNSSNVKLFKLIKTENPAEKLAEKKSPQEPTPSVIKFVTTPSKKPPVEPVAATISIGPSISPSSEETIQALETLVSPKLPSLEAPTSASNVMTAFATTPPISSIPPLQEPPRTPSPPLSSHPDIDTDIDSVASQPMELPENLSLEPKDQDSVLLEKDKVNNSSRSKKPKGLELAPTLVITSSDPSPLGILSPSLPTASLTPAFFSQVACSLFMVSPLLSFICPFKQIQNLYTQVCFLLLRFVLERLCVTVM
The conditions noted are these: protein: recombinant; tags: N-terminal GST; dsDNA, one strand shown. Summed up:
as §1

In a further test the target is T4, ETV2 (Homo sapiens, UniProt O00321 1-342).
T4 sequence: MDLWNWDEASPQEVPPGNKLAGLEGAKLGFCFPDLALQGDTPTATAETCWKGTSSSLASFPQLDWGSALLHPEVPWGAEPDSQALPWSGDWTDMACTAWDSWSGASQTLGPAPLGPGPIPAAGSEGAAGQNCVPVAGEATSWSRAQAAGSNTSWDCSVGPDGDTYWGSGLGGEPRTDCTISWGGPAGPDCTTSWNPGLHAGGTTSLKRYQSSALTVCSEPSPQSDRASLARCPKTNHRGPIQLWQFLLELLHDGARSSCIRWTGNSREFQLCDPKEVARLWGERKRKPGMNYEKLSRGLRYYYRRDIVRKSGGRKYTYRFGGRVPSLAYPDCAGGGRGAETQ
The conditions noted are these: protein: recombinant; tags: N-terminal GST; dsDNA, one strand shown. The method in brief:
as §1

A further test addresses T5, ELF3 (Homo sapiens, UniProt P78545 1-371).
T5 sequence: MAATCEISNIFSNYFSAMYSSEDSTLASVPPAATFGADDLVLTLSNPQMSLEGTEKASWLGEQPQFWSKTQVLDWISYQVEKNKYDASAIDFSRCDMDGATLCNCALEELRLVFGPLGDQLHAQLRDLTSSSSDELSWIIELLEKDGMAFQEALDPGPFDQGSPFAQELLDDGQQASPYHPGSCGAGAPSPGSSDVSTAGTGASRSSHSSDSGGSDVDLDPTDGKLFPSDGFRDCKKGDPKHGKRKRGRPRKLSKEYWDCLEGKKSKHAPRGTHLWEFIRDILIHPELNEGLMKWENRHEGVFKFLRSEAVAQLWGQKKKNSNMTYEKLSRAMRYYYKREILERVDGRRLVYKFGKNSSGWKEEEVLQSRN
The conditions noted are these: protein: recombinant; tags: N-terminal GST; dsDNA, one strand shown. Summed up: as §1

The next test addresses CRX (Homo sapiens, UniProt O43186 1-299). The conditions noted are these: protein: recombinant; tags: N-terminal GST; dsDNA, one strand shown. Summed up:
as §1

The target in another test is ETV1 (Homo sapiens, UniProt P50549 1-477). Particulars: protein: recombinant; tags: N-terminal GST; dsDNA, one strand shown. The method in brief: as §1
The next test concerns the target T6, ERF (Homo sapiens, UniProt P50548 1-548).
T6 sequence: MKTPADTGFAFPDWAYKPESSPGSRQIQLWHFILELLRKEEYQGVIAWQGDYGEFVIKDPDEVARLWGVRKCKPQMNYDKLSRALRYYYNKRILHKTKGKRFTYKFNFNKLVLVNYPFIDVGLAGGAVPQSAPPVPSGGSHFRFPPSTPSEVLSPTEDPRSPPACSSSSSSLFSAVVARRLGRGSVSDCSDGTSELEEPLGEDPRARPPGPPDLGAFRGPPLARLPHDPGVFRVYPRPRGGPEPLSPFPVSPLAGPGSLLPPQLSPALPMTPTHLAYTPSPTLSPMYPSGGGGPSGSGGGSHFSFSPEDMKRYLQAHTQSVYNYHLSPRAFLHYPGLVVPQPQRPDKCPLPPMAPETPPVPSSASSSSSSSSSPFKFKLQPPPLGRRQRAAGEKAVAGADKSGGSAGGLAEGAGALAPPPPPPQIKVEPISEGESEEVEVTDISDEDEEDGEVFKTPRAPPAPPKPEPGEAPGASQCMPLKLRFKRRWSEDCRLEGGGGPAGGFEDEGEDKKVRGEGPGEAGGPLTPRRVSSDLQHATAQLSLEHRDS
The conditions noted are these: protein: recombinant; tags: N-terminal GST; dsDNA, one strand shown. The method in brief: as §1

The target of the next test is T7, ETV3L (Homo sapiens, UniProt Q6ZN32 1-361).
T7 sequence: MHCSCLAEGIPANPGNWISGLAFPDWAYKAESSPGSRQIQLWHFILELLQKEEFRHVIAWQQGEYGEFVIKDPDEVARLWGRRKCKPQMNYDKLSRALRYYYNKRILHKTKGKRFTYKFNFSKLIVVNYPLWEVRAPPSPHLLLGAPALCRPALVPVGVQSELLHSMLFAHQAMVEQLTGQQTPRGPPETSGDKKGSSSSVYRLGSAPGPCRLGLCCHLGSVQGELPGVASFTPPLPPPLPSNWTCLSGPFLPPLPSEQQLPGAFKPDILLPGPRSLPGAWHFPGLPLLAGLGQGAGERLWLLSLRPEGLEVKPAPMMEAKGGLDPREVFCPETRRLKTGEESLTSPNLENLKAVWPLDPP
The conditions noted are these: protein: recombinant; tags: N-terminal GST; dsDNA, one strand shown. The method in brief: as §1

The next test concerns the target T8, ETS2 (Homo sapiens, UniProt P15036 1-469).
T8 sequence: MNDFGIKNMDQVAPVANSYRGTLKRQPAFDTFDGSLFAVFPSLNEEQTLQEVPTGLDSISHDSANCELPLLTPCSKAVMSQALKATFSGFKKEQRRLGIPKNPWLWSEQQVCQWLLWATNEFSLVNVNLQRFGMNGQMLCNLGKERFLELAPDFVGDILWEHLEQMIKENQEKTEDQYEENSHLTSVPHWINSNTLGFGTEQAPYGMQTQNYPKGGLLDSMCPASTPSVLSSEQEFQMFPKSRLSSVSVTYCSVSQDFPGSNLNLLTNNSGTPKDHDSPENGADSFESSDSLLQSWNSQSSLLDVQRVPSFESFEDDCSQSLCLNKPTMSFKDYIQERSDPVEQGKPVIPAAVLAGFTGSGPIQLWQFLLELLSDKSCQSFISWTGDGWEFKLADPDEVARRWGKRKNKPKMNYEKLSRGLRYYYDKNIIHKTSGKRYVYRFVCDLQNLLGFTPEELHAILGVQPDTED
The conditions noted are these: protein: recombinant; tags: N-terminal GST; dsDNA, one strand shown. The method in brief:
as §1

A further test has as its target T9, SPDEF (Homo sapiens, UniProt O95238 1-335).
T9 sequence: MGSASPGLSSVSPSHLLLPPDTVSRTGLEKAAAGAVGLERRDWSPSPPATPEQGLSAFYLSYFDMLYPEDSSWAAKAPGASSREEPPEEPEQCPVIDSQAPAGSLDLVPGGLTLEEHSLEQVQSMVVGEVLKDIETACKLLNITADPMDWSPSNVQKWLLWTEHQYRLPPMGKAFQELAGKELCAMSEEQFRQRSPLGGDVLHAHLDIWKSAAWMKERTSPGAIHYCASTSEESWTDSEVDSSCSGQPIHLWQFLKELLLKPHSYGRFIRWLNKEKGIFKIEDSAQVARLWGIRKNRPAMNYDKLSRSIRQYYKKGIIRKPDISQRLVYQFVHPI
The conditions noted are these: protein: recombinant; tags: N-terminal GST; dsDNA, one strand shown. The method in brief:
as §1

The target in the next test is T10, ETV7 (Homo sapiens, UniProt Q9Y603 1-341).
T10 sequence: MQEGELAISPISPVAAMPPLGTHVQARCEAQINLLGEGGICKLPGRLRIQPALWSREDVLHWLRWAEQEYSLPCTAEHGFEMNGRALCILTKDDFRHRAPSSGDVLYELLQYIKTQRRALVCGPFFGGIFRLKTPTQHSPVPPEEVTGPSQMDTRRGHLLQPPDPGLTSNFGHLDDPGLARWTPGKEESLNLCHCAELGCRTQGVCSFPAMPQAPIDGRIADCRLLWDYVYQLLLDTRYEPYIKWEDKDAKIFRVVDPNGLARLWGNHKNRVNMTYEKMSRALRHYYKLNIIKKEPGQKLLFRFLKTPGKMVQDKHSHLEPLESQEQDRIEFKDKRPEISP
The conditions noted are these: protein: recombinant; tags: N-terminal GST; dsDNA, one strand shown. Summed up: as §1

The next test addresses T11, ELF5 (Homo sapiens, UniProt Q9UKW6-2 1-255).
T11 sequence: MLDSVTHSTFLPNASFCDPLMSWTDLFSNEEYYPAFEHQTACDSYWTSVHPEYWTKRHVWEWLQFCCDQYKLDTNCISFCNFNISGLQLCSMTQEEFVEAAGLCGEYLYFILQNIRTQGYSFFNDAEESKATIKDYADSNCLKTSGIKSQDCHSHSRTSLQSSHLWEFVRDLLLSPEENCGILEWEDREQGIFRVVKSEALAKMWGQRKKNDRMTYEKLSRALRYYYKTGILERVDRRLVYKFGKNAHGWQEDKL
Particulars: protein: recombinant; tags: N-terminal GST; dsDNA, one strand shown. Summed up: as §1

A further test concerns the target T12, ETV3 (Homo sapiens, UniProt P41162-2 1-143).
T12 sequence: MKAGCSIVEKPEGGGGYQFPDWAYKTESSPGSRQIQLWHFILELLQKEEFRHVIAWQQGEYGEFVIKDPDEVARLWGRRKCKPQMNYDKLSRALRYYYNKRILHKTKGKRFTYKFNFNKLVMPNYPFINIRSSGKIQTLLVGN
The conditions noted are these: protein: recombinant; tags: N-terminal GST; dsDNA, one strand shown. The method in brief:
as §1

Another test addresses ETV6 (Homo sapiens, UniProt P41212 1-452). The conditions noted are these: protein: recombinant; tags: N-terminal GST; dsDNA, one strand shown. The method in brief:
as §1

Among the data in article PMC7862700, “An all-to-all approach to the identification of sequence-specific readers for epigenetic DNA modifications on cytosine” are binding signal values, retold here.

ETV6, sequence (P41212 whole entry): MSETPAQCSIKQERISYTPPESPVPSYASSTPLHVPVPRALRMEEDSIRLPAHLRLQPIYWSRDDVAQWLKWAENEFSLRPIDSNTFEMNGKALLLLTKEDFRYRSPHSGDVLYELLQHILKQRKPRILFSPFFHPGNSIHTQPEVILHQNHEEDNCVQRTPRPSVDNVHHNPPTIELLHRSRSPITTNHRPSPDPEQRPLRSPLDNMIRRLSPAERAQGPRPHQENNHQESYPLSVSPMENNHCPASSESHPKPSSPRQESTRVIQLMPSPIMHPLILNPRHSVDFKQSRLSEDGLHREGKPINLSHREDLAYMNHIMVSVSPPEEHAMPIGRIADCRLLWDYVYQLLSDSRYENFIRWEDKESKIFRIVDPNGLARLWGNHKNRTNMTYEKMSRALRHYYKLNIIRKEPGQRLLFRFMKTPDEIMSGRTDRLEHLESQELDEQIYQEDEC
CRX, sequence (O43186 whole entry): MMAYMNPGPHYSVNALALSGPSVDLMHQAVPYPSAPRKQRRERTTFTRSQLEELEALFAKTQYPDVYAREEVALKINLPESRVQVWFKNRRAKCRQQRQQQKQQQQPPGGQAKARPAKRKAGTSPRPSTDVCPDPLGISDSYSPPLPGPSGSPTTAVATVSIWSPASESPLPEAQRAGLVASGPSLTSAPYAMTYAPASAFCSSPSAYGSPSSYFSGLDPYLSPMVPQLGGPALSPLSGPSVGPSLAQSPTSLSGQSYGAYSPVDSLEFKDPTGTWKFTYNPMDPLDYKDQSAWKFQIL
ELF4, sequence (Q99607 whole entry): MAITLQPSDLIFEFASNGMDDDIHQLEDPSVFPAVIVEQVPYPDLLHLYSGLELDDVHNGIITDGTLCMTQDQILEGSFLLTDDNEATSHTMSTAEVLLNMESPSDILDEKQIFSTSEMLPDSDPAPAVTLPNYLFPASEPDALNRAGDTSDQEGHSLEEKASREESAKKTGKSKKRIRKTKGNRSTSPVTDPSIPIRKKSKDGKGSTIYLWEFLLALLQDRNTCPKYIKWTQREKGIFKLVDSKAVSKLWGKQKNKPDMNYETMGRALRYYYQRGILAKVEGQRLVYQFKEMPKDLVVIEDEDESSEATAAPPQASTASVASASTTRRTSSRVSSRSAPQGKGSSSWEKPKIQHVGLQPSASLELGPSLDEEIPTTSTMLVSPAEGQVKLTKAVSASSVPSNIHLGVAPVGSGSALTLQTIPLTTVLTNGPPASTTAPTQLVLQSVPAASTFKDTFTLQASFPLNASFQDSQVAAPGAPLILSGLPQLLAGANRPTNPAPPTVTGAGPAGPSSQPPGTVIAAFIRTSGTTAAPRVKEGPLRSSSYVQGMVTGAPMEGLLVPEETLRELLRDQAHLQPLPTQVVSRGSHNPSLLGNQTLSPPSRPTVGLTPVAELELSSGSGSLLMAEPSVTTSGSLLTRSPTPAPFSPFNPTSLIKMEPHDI
ETV5, sequence (P41161 whole entry): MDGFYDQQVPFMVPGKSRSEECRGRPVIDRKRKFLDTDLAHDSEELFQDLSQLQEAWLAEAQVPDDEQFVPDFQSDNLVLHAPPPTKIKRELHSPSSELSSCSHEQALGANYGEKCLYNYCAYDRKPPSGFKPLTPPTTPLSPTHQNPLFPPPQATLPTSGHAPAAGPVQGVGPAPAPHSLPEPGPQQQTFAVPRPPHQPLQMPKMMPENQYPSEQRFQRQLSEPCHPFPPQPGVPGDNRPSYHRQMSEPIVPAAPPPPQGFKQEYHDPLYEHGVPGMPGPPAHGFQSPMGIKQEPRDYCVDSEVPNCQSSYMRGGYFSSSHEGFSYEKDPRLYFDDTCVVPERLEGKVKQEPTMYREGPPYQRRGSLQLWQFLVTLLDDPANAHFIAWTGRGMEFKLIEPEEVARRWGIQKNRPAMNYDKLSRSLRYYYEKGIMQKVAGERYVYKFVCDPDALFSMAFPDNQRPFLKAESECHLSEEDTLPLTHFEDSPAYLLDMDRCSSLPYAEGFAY
ETV1, sequence (P50549 whole entry): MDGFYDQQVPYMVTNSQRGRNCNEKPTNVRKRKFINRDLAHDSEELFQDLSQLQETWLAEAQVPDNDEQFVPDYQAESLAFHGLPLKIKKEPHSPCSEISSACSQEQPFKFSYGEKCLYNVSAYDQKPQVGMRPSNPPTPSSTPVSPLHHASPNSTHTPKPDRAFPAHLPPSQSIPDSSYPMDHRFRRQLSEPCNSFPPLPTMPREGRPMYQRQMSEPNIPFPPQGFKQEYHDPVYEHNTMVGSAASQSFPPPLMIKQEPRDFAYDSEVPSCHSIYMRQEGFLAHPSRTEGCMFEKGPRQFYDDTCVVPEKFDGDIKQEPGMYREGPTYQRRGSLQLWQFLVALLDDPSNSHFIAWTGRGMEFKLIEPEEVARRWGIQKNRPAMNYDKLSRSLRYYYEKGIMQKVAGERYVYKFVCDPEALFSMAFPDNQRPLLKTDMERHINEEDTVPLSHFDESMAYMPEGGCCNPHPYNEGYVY
HSF1, sequence (Q00613 whole entry): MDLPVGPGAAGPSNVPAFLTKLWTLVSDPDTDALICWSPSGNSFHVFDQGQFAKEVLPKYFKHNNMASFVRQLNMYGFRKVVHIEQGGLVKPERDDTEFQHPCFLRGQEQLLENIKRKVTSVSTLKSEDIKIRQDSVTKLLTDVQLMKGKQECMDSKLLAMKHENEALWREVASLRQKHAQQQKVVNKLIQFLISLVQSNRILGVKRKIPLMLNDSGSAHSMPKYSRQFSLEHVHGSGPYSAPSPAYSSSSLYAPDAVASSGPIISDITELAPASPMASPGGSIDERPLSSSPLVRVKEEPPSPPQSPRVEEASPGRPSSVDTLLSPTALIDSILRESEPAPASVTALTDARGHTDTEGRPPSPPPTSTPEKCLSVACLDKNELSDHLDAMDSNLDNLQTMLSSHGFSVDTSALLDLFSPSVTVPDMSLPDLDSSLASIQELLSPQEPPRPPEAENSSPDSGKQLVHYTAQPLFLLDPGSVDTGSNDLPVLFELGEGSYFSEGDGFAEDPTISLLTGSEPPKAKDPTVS

Consider CTACGC, for which the binding signal is 1.62 fold enrichment (6-mer frequency, TF over GST control) in the test with FEV; 1.6 fold enrichment (6-mer frequency, TF over GST control) in the test with ETV5; 1.39 fold enrichment (6-mer frequency, TF over GST control) in the test with HSF1; 1.36 fold enrichment (6-mer frequency, TF over GST control) in the test with SPIC; 1.51 fold enrichment (6-mer frequency, TF over GST control) in the test with ELF4; 1.6 fold enrichment (6-mer frequency, TF over GST control) in the test with ELK4. Further, the binding signal with ETV2 is 1.57 fold enrichment (6-mer frequency, TF over GST control); with ELF3 it was 1.57 fold enrichment (6-mer frequency, TF over GST control); with CRX it was 1.38 fold enrichment (6-mer frequency, TF over GST control); with ETV1 it was 1.55 fold enrichment (6-mer frequency, TF over GST control); with ERF it was 1.72 fold enrichment (6-mer frequency, TF over GST control); with ETV3L, 1.5 fold enrichment (6-mer frequency, TF over GST control). In addition, the binding signal in the test with ETS2 was 1.59 fold enrichment (6-mer frequency, TF over GST control); in the test with SPDEF, 1.56 fold enrichment (6-mer frequency, TF over GST control); with ETV7, 1.42 fold enrichment (6-mer frequency, TF over GST control); in the test with ELF5, 1.49 fold enrichment (6-mer frequency, TF over GST control); with ETV3, 1.59 fold enrichment (6-mer frequency, TF over GST control); with ETV6, 1.64 fold enrichment (6-mer frequency, TF over GST control).
